Source: PubChem BioAssay
Calls of active or inactive are those of the source.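 The calls were made as follows: active = inhibition above the hit cutoff set in the earlier primary screen (cut at about 27% in these data); inactive = the rest.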

Target: Protein phosphatase methylesterase 1 (Homo sapiens) (UniProt Q9Y570)
Assay: PME-1 inhibitor activity retest, confirmation, biochemical, fluorescence polarization, FP-Rh probe, triplicate (AID 2171);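 also: 0% = enzyme with DMSO and 100% = wells lacking PME-1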
Settings: recombinant PME-1, FP-Rh probe fluorescence polarization; at 5.9 µM; active compounds read high

Sequence of Protein phosphatase methylesterase 1 (Homo sapiens) (Q9Y570 whole entry, looked up): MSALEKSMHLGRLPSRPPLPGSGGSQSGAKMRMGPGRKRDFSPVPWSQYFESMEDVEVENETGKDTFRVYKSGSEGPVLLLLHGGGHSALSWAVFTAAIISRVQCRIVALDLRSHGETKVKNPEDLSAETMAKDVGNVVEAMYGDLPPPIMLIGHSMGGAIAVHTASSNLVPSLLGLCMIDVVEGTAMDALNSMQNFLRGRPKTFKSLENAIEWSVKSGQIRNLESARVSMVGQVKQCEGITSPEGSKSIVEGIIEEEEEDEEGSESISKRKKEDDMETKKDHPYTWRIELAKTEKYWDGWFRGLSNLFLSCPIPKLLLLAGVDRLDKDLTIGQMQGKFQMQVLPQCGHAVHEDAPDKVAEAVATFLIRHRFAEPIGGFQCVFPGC

Row | SMILES | inhibition
1 | C/C(=N\NC(=O)c1ccc(N/N=C(\C)c2ccc(O)cc2)cc1)c1ccc(O)cc1 | 43.4% (active)
2 | Cc1cc(N(C)C)ccc1N=Nc1ccc2ncccc2c1 | 42.3% (active)
3 | O=C1NC(=S)/C(=C\c2ccc(-c3ccccc3Cl)o2)S1 | 33.2% (active)
4 | O=C1CN(C(=O)c2ccccc2F)C(c2ccccc2)c2cc(F)ccc2N1 (centres undefined) | 16.4% (inactive)
5 | Cc1ccc(-c2nc(Nc3ccccc3)n[nH]2)cc1 | 48.5% (active)
6 | CCc1ccc(CNc2ccc(O)cc2)cc1 | 7.5% (inactive)
7 | N#C/C(=C/c1ccc(N2CCCC2)c([N+](=O)[O-])c1)c1nc2ccccc2[nH]1 | 30.9% (active)
8 | Nc1ccc(Br)c2c1C(=O)c1ccccc1C2=O | 21% (inactive)
9 | Cc1cc(C)c2[nH]c(O)c(N=NC3=NC(=O)CS3)c2c1 | 32% (active)
10 | Cn1c(=O)c2c(nc(CN3CCN(C(c4ccccc4)c4ccccc4)CC3)n2CCCO)n(C)c1=O | 23.8% (inactive)
11 | CCNc1c2c3c(cccc3n(C)c1=O)C(=O)c1ccccc1-2 | 80.2% (active)
12 | CCOc1cc(/C=C/c2ccc3cccc([N+](=O)[O-])c3n2)cc(Cl)c1O | -9.78% (inactive)
13 | O=c1ccc2ccc(Oc3ccc([N+](=O)[O-])cc3[N+](=O)[O-])cc2o1 | 25.6% (inactive)
14 | Cc1ccc(C)c(NC(=O)COC(=O)c2cccc3c2C(=O)c2ccccc2C3=O)c1 | 92.7% (active)
15 | C/C(=N\Nc1ccccc1C(=O)O)c1ccncc1 | 1.32% (inactive)
16 | Cc1nc(S/C(=C/c2ccc(-c3cc(Cl)ccc3C)o2)C(=O)O)n[nH]1 | 26.7% (active)
17 | Cc1nn(-c2ccccc2)c2ncc(C(=O)c3cc(Cl)ccc3O)cc12 | -5.34% (inactive)
18 | CCC(=O)NC(c1ccccc1Cl)c1c(O)ccc2ccccc12 (centres undefined) | 53.2% (active)
19 | CC(=O)c1cc(O)c2ccccc2c1O | 22.5% (inactive)
20 | O=C(O)c1cc(N/N=C/c2c(O)ccc3ccccc23)ccc1Cl | 20.7% (inactive)
21 | O=C(N/N=C/c1c(O)ccc2ccccc12)Nc1ccccc1 | 35.5% (active)
22 | CCCOc1ccc([C@@H]2C3CN(C(=O)OCC)CC=C3C(C#N)=C(N)C2(C#N)C#N)cc1OC (some centres undefined) | 53.6% (active)
23 | COc1ccc2nc(N3C(=O)/C(=C/c4ccccc4)NC3=S)sc2c1 | 43.3% (active)
24 | CCc1ccc(NC(=O)Nc2cccs2)cc1 | 17.9% (inactive)
